# Laboratory results as given in PubChem BioAssay (Tox21).
# “And” between values parts separate entries of the source, which are not always exact repeats. Identical values can stand only once. Inconclusive results are not listed. Where a call stands in place of a potency, no number is given. A structure can be active in one record and inactive in another. The source made the active and inactive calls. Unless noted, the call rests on the fitted dose curve; in most records, active means well fitted curve in the direction sought with a large enough effect in the repeat runs; inconclusive means weak or mixed curves; inactive means no such curve, though single readings can be large; an effect the other way counts as inactive or inconclusive.
# What was measured:
# [1] = qHTS assay to test for compound auto fluorescence at 535 nm (green) in HEK293 cells (AID 720680)
# [2] = qHTS assay to test for compound auto fluorescence at 460 nm (blue) in HEK293 cell free culture (AID 720681)
# Method in brief: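 Blue fluorescence (Ex 405/Em 460 nm, triamterene-equivalent) was read immediately after pin transfer of compound or DMSO into medium (DMEM, 10% FBS) without cells.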
# [3] = qHTS assay to test for compound auto fluorescence at 535 nm (green) in HEK293 cell free culture (AID 720682)
# Method in brief: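 Measurement is a direct plate read of green fluorescence (485 nm in, 535 nm out) after compound addition to serum-supplemented DMEM lacking cells, with fluorescein used to express intensities.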
# [4] = qHTS assay to test for compound auto fluorescence at 590 nm (red) in HEK293 cell free culture (AID 720683)
# Method in brief: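 Red-channel autofluorescence of compounds in culture medium (DMEM, 10% FBS), no cells, measured at 540/590 nm. Rose Bengal sodium is the reference fluorophore for equivalence.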
# [5] = qHTS assay to test for compound auto fluorescence at 590 nm (red) in HepG2 cell free culture (AID 720684)
# Method in brief: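 Cell-free; medium MEM + 10% FBS; compound or DMSO added by pintool; read Ex 540/Em 590 nm; Rose Bengal sodium as red reference fluorophore.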
# [6] = qHTS assay to test for compound auto fluorescence at 460 nm (blue) in HepG2 cell free culture (AID 720685)
# Method in brief: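 Cell-free plates of MEM plus 10% FBS received 23 nL compound or DMSO vehicle; blue-channel (405/460 nm) intensity scored against triamterene as reference fluorophore.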
# [7] = qHTS assay to test for compound auto fluorescence at 535 nm (green) in HepG2 cell free culture (AID 720686)
# [8] = qHTS assay to identify small molecule antagonists of the glucocorticoid receptor (GR) signaling pathway - cell viability counter screen (AID 720693); further: nearly all actives have a fitted effect of over 55% in size
# [9] = qHTS assay for identifying genotoxic compounds that show differential cytotoxicity against isogenic chicken DT40 cell lines with known DNA damage response pathways - wild type cell line (AID 743012); further: nearly all actives have a fitted effect of over 60% in size; further: potency means the concentration at half of the fitted maximal effect
# Method in brief: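 Endpoint: CellTiter-Glo luminescence, 30 min RT. Cells: wild type DT40, 300/well. Exposure: compounds in DMSO, 40 h, 37 C/5% CO2, after ~0.5 h pre-incubation.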
# [10] = qHTS assay for identifying genotoxic compounds that show differential cytotoxicity against isogenic chicken DT40 cell lines with known DNA damage response pathways - Rev3 mutant cell line (AID 743014); further: nearly all actives have a fitted effect of over 55% in size; further: potency means the concentration at half of the fitted maximal effect
# [11] = qHTS assay for identifying genotoxic compounds that show differential cytotoxicity against isogenic chicken DT40 cell lines with known DNA damage response pathways - Rad54/Ku70 mutant cell line (AID 743015); further: nearly all actives have a fitted effect of over 60% in size; further: potency means the concentration at half of the fitted maximal effect
# [12] = qHTS assay to identify small molecule antagonists of the androgen receptor (AR) signaling pathway - cell viability counter screen (AID 743033; further: nearly all actives have a fitted effect of over 45% in size)
# [13] = target: Glucocorticoid receptor (Homo sapiens) (UniProt P04150); assay: qHTS assay to identify small molecule agonists of the glucocorticoid receptor (GR) signaling pathway (AID 720691; active means well fitted activation curve with a large enough effect in the signal ratio in the repeat runs, not every such curve was filed as active; the % refers to the signal ratio); conditions: GR-bla HeLa, beta-lactamase reporter ratio, 18 h; activation: at 62.4 µM (top of the series)
# Glucocorticoid receptor (Homo sapiens), sequence (P04150 whole entry, looked up): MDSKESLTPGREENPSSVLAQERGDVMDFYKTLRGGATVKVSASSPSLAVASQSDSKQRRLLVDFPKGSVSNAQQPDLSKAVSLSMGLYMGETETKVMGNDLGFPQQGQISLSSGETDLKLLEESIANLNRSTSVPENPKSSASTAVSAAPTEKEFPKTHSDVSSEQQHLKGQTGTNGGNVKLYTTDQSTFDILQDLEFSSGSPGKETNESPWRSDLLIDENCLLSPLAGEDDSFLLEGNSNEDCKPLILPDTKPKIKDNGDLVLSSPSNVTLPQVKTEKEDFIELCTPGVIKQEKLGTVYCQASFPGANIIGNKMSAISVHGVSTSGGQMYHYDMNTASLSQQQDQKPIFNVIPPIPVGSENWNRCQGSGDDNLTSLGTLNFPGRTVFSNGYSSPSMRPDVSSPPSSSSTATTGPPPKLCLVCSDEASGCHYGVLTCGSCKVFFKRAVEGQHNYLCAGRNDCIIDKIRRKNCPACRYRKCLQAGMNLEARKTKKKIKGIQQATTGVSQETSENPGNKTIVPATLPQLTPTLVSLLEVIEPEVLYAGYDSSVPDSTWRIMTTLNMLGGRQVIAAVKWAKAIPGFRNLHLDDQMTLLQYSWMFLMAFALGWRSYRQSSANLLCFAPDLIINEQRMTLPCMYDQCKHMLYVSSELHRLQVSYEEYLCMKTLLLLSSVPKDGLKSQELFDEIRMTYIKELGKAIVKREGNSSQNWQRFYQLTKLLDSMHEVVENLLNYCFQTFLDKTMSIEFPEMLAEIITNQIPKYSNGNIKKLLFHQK
# Method in brief: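 Measures GR pathway activation through a GRE-beta-lactamase reporter stably integrated in HeLa cells, with 18 h compound treatment at 37 C and fluorescence detection using a FRET substrate.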
# [14] = target: Glucocorticoid receptor (Homo sapiens) (UniProt P04150); assay: qHTS assay to identify small molecule antagonists of the glucocorticoid receptor (GR) signaling pathway (AID 720692; active means well fitted inhibition curve with a large enough effect in the signal ratio in the repeat runs, not every such curve was filed as active; the % refers to the signal ratio)
# Method in brief: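 Tox21 10K library screened in concentration-response for blockade of dexamethasone (5 nM final)-induced GRE-bla reporter activity in HeLa cells; 18 h treatment, fluorescence read.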
# [15] = qHTS assay to identify small molecule antagonists of the androgen receptor (AR) signaling pathway using the MDA cell line - cell viability counter screen (AID 743041; further: nearly all actives have a fitted effect of over 45% in size)
# Method in brief: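 Viability read by CellTiter-Fluor fluorescence in the same wells as the antagonist screen, added after 15.5 h of a 16 h, 37C exposure. Human breast carcinoma MDA-kb2 AR-luc cells, compounds co-dosed with agonist R1881.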
# [16] = target: Androgen receptor (Homo sapiens) (UniProt P10275); assay: qHTS assay to identify small molecule antagonists of the androgen receptor (AR) signaling pathway (AID 743035; active means well fitted inhibition curve with a large enough effect in the signal ratio in the repeat runs, not every such curve was filed as active; the % refers to the signal ratio)
# Androgen receptor (Homo sapiens), sequence (P10275 whole entry, looked up): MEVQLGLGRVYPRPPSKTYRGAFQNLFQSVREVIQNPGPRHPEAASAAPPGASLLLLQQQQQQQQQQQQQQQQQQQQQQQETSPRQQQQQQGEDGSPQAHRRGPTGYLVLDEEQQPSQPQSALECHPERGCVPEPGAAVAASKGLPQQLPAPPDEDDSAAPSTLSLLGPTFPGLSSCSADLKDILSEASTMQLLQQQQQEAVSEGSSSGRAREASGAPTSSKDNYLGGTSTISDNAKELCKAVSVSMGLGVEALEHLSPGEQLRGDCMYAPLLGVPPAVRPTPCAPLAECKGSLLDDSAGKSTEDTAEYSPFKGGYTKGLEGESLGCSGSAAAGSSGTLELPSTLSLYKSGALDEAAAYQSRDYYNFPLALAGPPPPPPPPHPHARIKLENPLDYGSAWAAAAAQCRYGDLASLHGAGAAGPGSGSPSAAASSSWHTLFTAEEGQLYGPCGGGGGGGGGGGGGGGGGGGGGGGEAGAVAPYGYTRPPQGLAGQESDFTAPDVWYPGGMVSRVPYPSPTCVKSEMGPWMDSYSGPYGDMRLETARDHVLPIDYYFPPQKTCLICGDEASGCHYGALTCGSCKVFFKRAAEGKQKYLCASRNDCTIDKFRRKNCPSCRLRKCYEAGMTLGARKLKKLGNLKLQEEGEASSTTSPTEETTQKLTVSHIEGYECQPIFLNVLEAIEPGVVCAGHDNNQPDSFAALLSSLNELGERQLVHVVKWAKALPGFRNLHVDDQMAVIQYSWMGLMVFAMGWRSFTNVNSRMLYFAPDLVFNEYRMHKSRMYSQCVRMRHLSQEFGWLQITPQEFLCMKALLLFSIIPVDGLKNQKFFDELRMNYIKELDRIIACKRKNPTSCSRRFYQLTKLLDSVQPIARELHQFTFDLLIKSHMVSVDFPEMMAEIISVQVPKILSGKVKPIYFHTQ
# Method in brief: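 R1881 agonist challenge of a HEK293 UAS-beta-lactamase AR reporter line in the presence of compound (16 h, 37C); signal taken as FRET fluorescence after 2 h with LiveBLAzer B/G substrate at room temperature.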
# [17] = target: Androgen receptor (Homo sapiens) (UniProt P10275); assay: qHTS assay to identify small molecule agonists of the androgen receptor (AR) signaling pathway (AID 743036; active means well fitted activation curve with a large enough effect in the signal ratio in the repeat runs, with a control signal flat, not every such curve was filed as active; the % refers to the signal ratio)
# Method in brief: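 Beta-lactamase under UAS control, stably integrated in HEK293 GripTite cells, reports receptor activation. After 16 h compound treatment, cells received FRET substrate for 2 h at room temperature before fluorescence reading.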
# [18] = target: Androgen receptor (Homo sapiens) (UniProt P10275); assay: qHTS assay to identify small molecule agonists of the androgen receptor (AR) signaling pathway using the MDA cell line (AID 743040; further: nearly all actives have a fitted effect of over 20% in size)
# Method in brief: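 Luciferase agonist assay: 16 h compound exposure at 37C without CO2 in MDA-kb2 AR-luc cells, whose MMTV promoter responds to both AR and GR. Luminescence measured after 30 min room-temperature incubation with ONE-Glo.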
# [19] = target: Androgen receptor (Homo sapiens) (UniProt P10275); assay: qHTS assay to identify small molecule antagonists of the androgen receptor (AR) signaling pathway using the MDA cell line (AID 743042; further: nearly all actives have a fitted effect of over 55% in size)
# Method in brief: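 Antagonist mode: compounds plus R1881 agonist added to MDA-kb2 AR-luc cells, incubated 16 h at 37C. Luciferase reporter luminescence quantified, with multiplexed CellTiter-Fluor readout for cell viability.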
Structure (SMILES),outcome [1],outcome [2],outcome [3],outcome [4],outcome [5],outcome [6],outcome [7],outcome [8],Potency [9],Potency [10],Potency [11],Potency [12],Potency [13],Potency [14],Potency [15],outcome [16],Potency [17],Potency [18],outcome [19]
CCCCOC(=O)COc1ccc(Cl)cc1Cl,inactive,inactive,inactive,inactive,inactive,inactive,inactive,inactive,inactive,inactive,inactive,inactive,–,–,–,–,–,–,–
CC(=O)CC(=O)Nc1ccccc1C,inactive,inactive,inactive,inactive,inactive,inactive,inactive,inactive,inactive,–,inactive,inactive,inactive,inactive,inactive,–,–,–,–
c1ccc(OCCOc2ccccc2)cc1,inactive,inactive,inactive,inactive,inactive,inactive,inactive,inactive,inactive,inactive,inactive,inactive,inactive,inactive,inactive,–,–,–,–
O=C(O)c1cc(C(=O)O)cc(S(=O)(=O)O)c1,inactive,inactive,inactive,inactive,inactive,inactive,inactive,inactive,inactive,–,inactive,inactive,inactive,inactive,inactive,–,–,–,–
CCCSc1ccc2nc(NC(=O)OC)[nH]c2c1,inactive,inactive,inactive,inactive,inactive,inactive,inactive,inactive,227 nM (active) and 1.09 µM (active),359 nM (active) and 969 nM (active),452 nM (active) and 1.09 µM (active),inactive,inactive,–,–,–,–,–,–
O=C(CC(C(=O)OC1CCCCC1)S(=O)(=O)O)OC1CCCCC1 (stereo not drawn),inactive,inactive,inactive,inactive,inactive,inactive,inactive,inactive,inactive and 17 µM (active),inactive and 17 µM (active),inactive and 12 µM (active),inactive,inactive,–,inactive,–,–,–,–
O=[N+]([O-])c1ccc(/C=C/c2ccc([N+](=O)[O-])cc2S(=O)(=O)O)c(S(=O)(=O)O)c1,inactive,inactive,inactive,inactive,inactive,inactive,inactive,inactive,inactive,inactive,inactive,inactive,inactive,–,inactive,–,–,–,–
OCC(CO)(CBr)CBr,inactive,inactive,inactive,inactive,inactive,inactive,inactive,inactive,inactive,inactive,inactive,inactive,inactive,inactive,inactive,–,–,–,–
O=C(O)c1ccc2c(c1)C(=O)OC2=O,inactive,inactive,inactive,inactive,inactive,inactive,inactive,inactive,inactive,inactive,inactive,inactive,inactive,inactive,inactive,inactive,inactive,inactive,inactive
CCCCCC(N)=O,inactive,inactive,inactive,inactive,inactive,inactive,inactive,inactive,inactive,inactive,inactive,inactive,–,–,inactive,–,–,–,–
